This is a sample that favours compounds with a hit; in the whole collection about 2.9% have one here.
EPAC2 antag: Validation qHTS for antagonist of cAMP-regulated guanine nucleotide exchange factor 4 (EPAC2). EPAC2 Rap1B BODIPY-GDP exchange, fluorescence. Potency, µM (doses to about 112 µM), most hits filed as inhibitors. 16,000 compounds, 1.7% hits. AID 1645886, 2021; further: nearly all actives have a fitted effect of over 40% in size
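Fluorescent exchange read-out: 100 nM EPAC2 with 250 nM RAP1B–BODIPY-GDP and 50 uM GDP; BODIPY-GDP release lowers fluorescence. Read at 480/540 nm every 5 min for 30 min at room temperature; normalized to 6.5 mM cAMP.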
EPAC1 agonist: Validation qHTS for agonist of cAMP-regulated guanine nucleotide exchange factor 3 (EPAC1) | 16,000 compounds, 1% hits | Rap guanine nucleotide exchange factor 3 (Homo sapiens), O95398 | AID 1645883, 2021 | EPAC1 Rap1b BODIPY-GDP exchange, fluorescence | Potency, µM, actives largely listed as activators; further: nearly all actives have a fitted effect of over 70% in size
Numbers stand for hits; - = inactive; ? = inconclusive; ! = not confirmed by another sample. The call rests on the fitted dose curve; in most records, active means well fitted curve in the direction sought with a large enough effect; inconclusive means small, poorly fitted or top-dose-only effect, or another doubt; inactive means no such curve, though single readings can be large; an effect the other way counts as inactive or inconclusive.

SMILES | EPAC2 antag | EPAC1 agonist
Cc1occc1C(=O)Nc1cccc(-c2nc(CNC(=O)c3cccc(C#CC(C)(C)O)c3)c(C)o2)c1 | - | -
COc1ccccc1N1CCN(c2nc(CNC(=O)C3CC34CCCC4)nc3ccccc23)CC1 (centres undefined) | ? | -
CN1CC(O)C2=CC(=O)C(=O)C=C21 (centres undefined) | 79.4µM | -
N[C@H](C(=O)O)[C@@H]1CC(Cl)=NO1 | - | ?
C[n+]1c2cc(N)ccc2cc2ccc(N)cc21 (tested in a mixture with another compound) | - | 25.1µM
COc1ccc(C(C)=O)cc1 | - | -
Cc1cnc(C)c(-c2ccc(F)c3c2OC(CNC(=O)/C=C/c2cccs2)C3)n1 (centres undefined) | - | -
CC(C)(Sc1ccc(CCN(CCCCC2CCCCC2)C(=O)NC2CCCCC2)cc1)C(=O)O | 44.7µM! | -
Fc1ccc(/C=C/c2ccc3ccccc3n2)cc1 | - | -
CC(=O)Nc1cc(C(=O)N2CC3(C)CC2CC(C)(C)C3)cc2ncn(CCc3ccccn3)c12 (centres undefined) | - | -
O=C(NCCN1CCOCC1)c1cnn(-c2nccc(-c3ccccc3C(F)(F)F)n2)c1C1CC1 | - | -
Cc1nc2ccccc2nc1CN1CCOc2ccc(C3(O)CCN(c4ccccc4F)CC3)cc2C1 | - | -
Clc1ccccc1-c1nccc(-n2ccnc2)n1 | - | -
COc1ccc(C(=O)c2ccccc2)c(O)c1 | 39.8µM! | -
C=C(NC(=O)C(=C)NC(=O)c1csc(C2=N[C@@H]3c4csc(n4)[C@H]4NC(=O)c5csc(n5)[C@H]([C@](C)(O)[C@@H](C)O)NC(=O)[C@H]5CSC(=N5)C(=CC)NC(=O)C([C@@H](C)O)NC(=O)c5csc(n5)[C@]3(CC2)NC(=O)[C@H](C)NC(=O)C(=C)NC(=O)[C@H](C)NC(=O)C([C@@H](C)CC)NC2C=Cc3c([C@H](C)O)cc(nc3C2O)C(=O)O[C@@H]4C)n1)C(N)=O (some centres undefined) | - | -
CC(C)(C)NCC(O)CSc1nc(-c2ccc(C(N)=O)s2)cs1 (centres undefined) | - | -
O=C(CCn1cncn1)NCC1Cc2cc(-c3ccsc3)cc(Cl)c2O1 (centres undefined) | - | ?
Cc1noc(C)c1CC(=O)NCC1Cc2cc(-c3cccc(OC(F)(F)F)c3)ccc2O1 (centres undefined) | ? | -
CC(C)(O)C#Cc1ccc(C(=O)NCCN2Cc3ccccc3OC(c3ccccc3F)C2)o1 (centres undefined) | ? | -
CC(=O)N(Cc1ccc2c(c1)OCO2)Cc1cc2ccc(C)cc2nc1-c1cccc(C)c1 | ? | -
CC(C)C[C@H](CO)N(Cc1ccccc1)S(=O)(=O)N(Cc1ccccc1)[C@@H](CO)CC(C)C | ? | -
Cc1cccc(C)c1NC(=O)C(C)N (centres undefined) | - | 89µM!
Cc1noc(C)c1-c1nc(N2CCOCC2)c2ccccc2n1 | - | -
O=C1CCCCN1CCC(=O)N1CCOc2ccc(C(O)C3CCCCC3)cc2C1 (centres undefined) | ? | -
CC1(C)C(\C=C/C=C\C=C/C=C2/N(CCCCS(=O)(=O)O)c3ccc4ccccc4c3C2(C)C)=[N+](CCCCS(=O)(=O)[O-])c2ccc3ccccc3c21 | - | ?
SMILES | EPAC2 antag | EPAC1 agonist
O=S(=O)(O)c1cc(I)c(O)c2ncccc12 | - | -
O=C(OC[C@H]1O[C@@H](OC(=O)c2cc(O)c(O)c(OC(=O)c3cc(O)c(O)c(O)c3)c2)[C@H](OC(=O)c2cc(O)c(O)c(OC(=O)c3cc(O)c(O)c(O)c3)c2)[C@@H](OC(=O)c2cc(O)c(O)c(OC(=O)c3cc(O)c(O)c(O)c3)c2)[C@@H]1OC(=O)c1cc(O)c(O)c(OC(=O)c2cc(O)c(O)c(O)c2)c1)c1cc(O)c(O)c(OC(=O)c2cc(O)c(O)c(O)c2)c1 | 22.4µM | -
COc1cccc2c1C(=O)c1c(O)c3c(c(O)c1C2=O)C[C@@](O)(C(C)=O)C[C@@H]3O[C@H]1C[C@H](N)[C@H](O)[C@H](C)O1 | - | 112µM!
CC(=O)OC1CCC2(C)C(CCC3(C)C2C(=O)C=C2C4CC(C)(C(=O)OCCN5CCCCC5)CCC4(C)CCC23C)C1(C)C (centres undefined) | - | -
NC[C@@H]1CC[C@@H](N)[C@@H](O[C@H]2[C@H](O)[C@@H](O[C@H]3O[C@H](CO)[C@@H](O)[C@H](N)[C@H]3O)[C@H](N)C[C@@H]2N)O1 | - | ?
COc1ccc2c(c1)c(CC(=O)O)c(C)n2Cc1ccc(Cl)cc1 | - | -
Cc1nc2ccccn2c(=O)c1CCN1CCC(C(=O)c2ccc(F)cc2)CC1 | - | -
C/C1=C2N=C(/C=C3N=C(/C(C)=C4\[N-][C@@](C)([C@@H]5N=C1[C@](C)(CCC(=O)NCC(C)OP(=O)(O)O[C@H]1[C@@H](O)[C@@H](n6cnc7cc(C)c(C)cc76)O[C@@H]1CO)[C@H]5CC(N)=O)[C@@](C)(CC(N)=O)[C@@H]4CCC(N)=O)[C@@](C)(CC(N)=O)[C@@H]\3CCC(N)=O)C(C)(C)[C@@H]/2CCC(N)=O.CC(=O)O.[Co] (some centres undefined) | 79.4µM | -
CCC(=O)O[C@]1(C(=O)CCl)[C@@H](C)C[C@H]2[C@@H]3C[C@H](F)C4=CC(=O)C=C[C@]4(C)[C@@]3(F)[C@@H](O)C[C@@]21C | ? | -
O=c1c(-c2cc(F)cc(F)c2)nc2cnc(N3CCNCC3)nc2n1Cc1cccs1 | 45µM | ?
CN(C)CCCN1c2ccccc2Sc2ccc(Cl)cc21 | - | -
CC1(C)C(O)CC[C@]2(C)C1CC[C@@]1(C)C2C(=O)C=C2[C@@H]3C[C@@](C)(C(=O)O)CC[C@@]3(C)CCC21C (some centres undefined) | 7.1µM | -
Cc1oc(-c2ccccc2NC(=O)C2CCC2)nc1CNC(=O)c1ccccn1 | - | -
CO[C@H]1C[C@H](O[C@H]2[C@H](C)O[C@@H](O[C@@H]3/C(C)=C/C[C@@H]4C[C@@H](C[C@]5(C=C[C@H](C)[C@@H](C6CCCCC6)O5)O4)OC(=O)[C@@H]4C=C(C)[C@@H](O)[C@H]5OC/C(=C\C=C\[C@@H]3C)[C@]54O)C[C@@H]2OC)O[C@@H](C)[C@@H]1O | - | -
Clc1ccc(C(Cn2ccnc2)OCc2c(Cl)cccc2Cl)c(Cl)c1 (centres undefined) | ? | 40µM!
COc1cc(=O)n2c(c1C(=O)N(C)Cc1nccs1)CCN(Cc1cc(C)cc(C)c1)CC2 | - | -
COc1cc2ccc(=O)oc2cc1O | - | 100µM!
O=S(=O)(N(Cc1ccccc1)[C@@H](CO)Cc1ccccc1)N(Cc1ccccc1)[C@@H](CO)Cc1ccccc1 | - | -
COC(=O)c1ccc(-c2cccc3c2OC(CNC(=O)/C=C/c2ccc(OC)c(OC)c2)C3)nc1 (centres undefined) | - | -
CCCCCCC(=O)O[C@H]1CC[C@H]2[C@@H]3CCc4cc(O)ccc4[C@H]3CC[C@]12C | - | -
O=C(Oc1ccccc1)N1CCC2(CCCN(c3cccc(-c4ccccc4)c3)C2)CC1 | - | ?
COC(=O)c1c(OC)cc2c(c1C)Oc1c(Cl)c(OC(C)=O)c(Cl)c(C)c1C(=O)O2 | 11µM | -
CCOC(=O)N1CCC(=C2c3ccc(Cl)cc3CCc3cccnc32)CC1 | 35.5µM! | -
O=c1c(-c2ccccc2)nc2cnc(N3CCOCC3)nc2n1-c1ccccc1 | - | -
Cc1c(CC(C)(C)C(=O)O)n(Cc2ccc(Cl)cc2)c2ccc(F)cc12 | 45µM | -
SMILES | EPAC2 antag | EPAC1 agonist
CC(=O)c1ccc(F)c(-c2cc(C)cc3c2OC(CNC(=O)c2cnc4ccccn4c2=O)C3)c1 (centres undefined) | ? | -
CN(C)Cc1ccccc1-c1ccc2ncnc(N(C)Cc3ccco3)c2c1 | - | -
CC(=O)[C@]1(O)Cc2c(O)c3c(c(O)c2[C@@H](O[C@H]2C[C@H](N)[C@H](O)[C@H](C)O2)C1)C(=O)c1ccccc1C3=O | - | 39.8µM
Cc1cccc(CN2Cc3cccc4c3[C@H](C=CC4)CC2=O)c1 | 31.6µM | -
Cc1c(C(=O)NCc2cccc(F)c2)sc2ncnc(NCC3CCCO3)c12 (centres undefined) | - | -
CC1(C)C(OC(=O)CCC(=O)O)CC[C@]2(C)C1CC[C@@]1(C)C2C(=O)C=C2[C@@H]3C[C@@](C)(C(=O)O)CC[C@]3(C)CCC21C (some centres undefined) | 4µM | ?
COc1ccccc1N1CCN(c2nc(CNC(=O)c3sc(C)nc3C)nc3ccccc23)CC1 | - | -
CC(C)c1c(O)ccc2c1CCC1[C@@](C)(CO)CCC[C@@]21C (some centres undefined) | - | -
CCn1ccnc1CC1COc2ccccc2O1 (centres undefined) | 35.5µM! | -
COc1ccccc1-c1nc(N(C)Cc2ccco2)c2ccccc2n1 | ? | -
Cc1cccc2c(Nc3ccc4c(c3)OCO4)nc(CN3CCC(N4CCCCC4)CC3)nc12 | - | -
